# D2 PAM-1 = positive allosteric modulators of human D2 dopamine receptor; 340,000 compounds, 0.34% hits; P14416; HEK293 T-REx D2, calcium flux, EC20 dopamine potentiation; potentiation, % at 10 µM;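 active = potentiation over 3 SD above the plate norm, cut at about 30% in these data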; note: 0% is about no effect
#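 Potentiation of an EC20 dopamine calcium response is measured in a force-coupled, tetracycline-inducible Hek293 Trex D2 line. Compound-only kinetic reads over 180 s flag agonists before dopamine addition.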
# D2 ag-1 = agonists of human D2 dopamine receptor (beta-arrestin) | AID 624465 | 360,000 compounds, 0.084% hits | P14416 | DiscoveRx PathHunter D2 beta-arrestin, luminescence, 90 min; 100% = 57 uM dopamine signal | activation, % (no concentration beside the values); in the data active = activation above about 40%; inconclusive = between about 15% and that limit
#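 DiscoveRx PathHunter D2 beta-arrestin cells (2,100/well) attached overnight, then compound-stimulated 90 min at 37 C in HBSS/10 mM HEPES/0.1% Tween-20 buffer; beta-galactosidase complementation read by luminescence after 1 h at ambient temperature. Dopamine 57 uM final (EC100) as control.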
# D2 PAM-2 = positive allosteric modulators of human D2 dopamine receptor. P14416. DiscoveRx D2 beta-arrestin cells, luminescence, 90 min; 100% = 57 uM dopamine signal. potentiation, % (test concentration not listed). 360,000 compounds, 0.23% hits; in the data active = potentiation above about 50%; inconclusive = mostly about 30% to 49%
#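 PathHunter D2 cells, attached overnight at 37 deg C, received compound in DMSO plus dopamine at EC20 (50 nM final) for 90 min at 37 deg C. Beta-arrestin recruitment was read as luminescence after 1 h with detection reagent at ambient temperature.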
# D2 ag-2 = agonists of human D2 dopamine receptor; HEK293 T-REx D2 cells, calcium flux agonist mode; AID 485358; 340,000 compounds, 0.53% hits; P14416; activation, % at 2 µM;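 active = activation over 3 SD above normal in the single-dose calcium agonist read, cut at about 30% in these data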; note: 0% is about no effect
#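 Tetracycline-induced HEK293 T-REx cells with force-coupled D2 receptor, plated overnight at 30 C, loaded with no-wash calcium dye. After a 10 s baseline, compound was pin-added and calcium flux read kinetically for 180 s; calcium rises flagged agonists.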
# D2 antagonist = antagonists of human D2 dopamine receptor. HEK293 TREx D2 cells, calcium flux, dopamine EC80. inhibition, % at 10 µM. 340,000 compounds, 2% hits; in the data active = inhibition above about 30%; inactive = below that, where a call was filed; note: 0% is about no effect
#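 In this primary screen, negative modulation is detected by tracking calcium flux after an EC80 dopamine challenge in inducible HEK293 T-REx D2 cells preexposed to test compound for 180 s.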
# D3 arrestin ag = D3 receptor agonism confirmed, beta-arrestin readout | Potency, µM (highest dose often 76.9 µM), for inactives: top-dose activation, most hits filed as activators | shares compounds with D2 ag-2 | 2,300 compounds, 4% hits | DiscoveRx D3 beta-arrestin cells, luminescence, 90 min;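 note: potency is the fitted concentration of half-maximal effect; 100% = dopamine control response; nearly all actives have a fitted effect of over 70% in size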
# Target sequence (P35462 whole entry, looked up): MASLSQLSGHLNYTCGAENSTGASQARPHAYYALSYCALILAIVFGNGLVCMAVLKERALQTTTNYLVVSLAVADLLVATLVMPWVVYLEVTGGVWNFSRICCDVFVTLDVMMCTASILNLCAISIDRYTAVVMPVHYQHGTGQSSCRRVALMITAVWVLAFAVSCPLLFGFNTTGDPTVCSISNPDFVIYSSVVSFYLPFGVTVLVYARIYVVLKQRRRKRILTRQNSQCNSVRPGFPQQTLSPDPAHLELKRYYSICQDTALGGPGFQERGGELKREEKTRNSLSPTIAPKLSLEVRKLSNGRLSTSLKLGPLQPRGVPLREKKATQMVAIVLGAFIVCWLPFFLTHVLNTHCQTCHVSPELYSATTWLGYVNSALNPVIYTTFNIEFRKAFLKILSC
# D2 ag-3 = D2 receptor agonism, beta-arrestin counterscreen. shares compounds with D2 ag-2. DiscoveRx PathHunter D2 beta-arrestin, luminescence, 90 min; response scale: percent relative to full dopamine signal. Potency, µM (highest dose often 76.9 µM), for the others: at the highest dose activation, actives largely listed as activators. 2,300 compounds, 5.9% hits; note: potency is the fitted concentration of half-maximal effect; % of control where 0% means no effect; nearly all actives have a fitted effect of over 70% in size
# Starred values were filed as active, the others as inactive; ? = inconclusive; · = no result given. Shown are actives, neighbours in structure and some others; about 2.4% of the full set was active somewhere. Unless noted, calls come from the whole dose curve; as a rule, active = well fitted activation curve with a large enough effect; inconclusive = small, poorly fitted or top-dose-only effect; inactive = flat fitted curve, though single readings scatter.
SMILES,D2 PAM-1,D2 ag-1,D2 PAM-2,D2 ag-2,D2 antagonist,D3 arrestin ag,D2 ag-3
O=C1CSC(=S)N1Nc1ccccc1,·,-3,-6,·,·,·,·
Cc1ccccc1Cn1cc(S(=O)(=O)c2ccc(Cl)cc2)c(=O)c2cc3c(cc21)OCO3,2,·,·,0,·,·,·
COc1ccc(NC(=S)N2CCN(S(=O)(=O)c3ccccc3)CC2)cc1OC,-9,2,-6,0,-3,·,·
COc1ccc(-n2c(SCC(=O)NCc3ccc(C)cc3)nc3n[nH]c(C)c3c2=N)cc1,-2,·,·,2,·,·,·
CCN1CCN(C(=O)c2ccc(Sc3ccccc3Cl)c([N+](=O)[O-])c2)CC1,-22,1,-26,1,1,·,·
Cn1c(C(=O)NCCCN2CCN(c3ccccc3F)CC2)cc2c(=O)[nH]c3ccccc3c21,-24,?,14,71*,105*,10%,29%
C[C@@H]1NS(=O)(=O)[C@H]2C[C@@H]3C=C[C@]2(O3)[C@H]1OC(=O)Nc1ccc(C(F)(F)F)cc1[N+](=O)[O-],2,-4,-1,1,-6,9%,2%
O=C(O)c1cc(N/N=C/c2ccc(N3CCOCC3)s2)ccc1Cl,20,11,22,0,-17,·,·
CCOC(=O)c1c(NC(=O)c2ccc(S(=O)(=O)N3CCC(C)CC3)cc2)sc2c1CCN(C)C2,-6,·,·,0,·,·,·
O=C(Cc1ccccc1)NNC(=S)Nc1ccc(Cl)cc1,-20,-7,-19,44*,5,1%,-4%
CCCN(C#N)c1nc(NCC)nc(NC(C)C)n1,4,1,-14,-2,5,·,·
CC(=O)N1CCc2c(sc3c2c(=O)n(Cc2ccccc2)c(=O)n3CC(=O)Nc2ccc(C)c(F)c2)C1,-8,·,·,1,·,·,·
CCOC(=O)C1(CCOc2ccccc2)CCN(Cc2ccc(COC)o2)CC1,-14,-2,-15,-1,-3,·,·
O=C(CC1SC(N2CCCCC2)=NC1=O)Nc1ccc(C(=O)Nc2ccccc2)cc1 (stereo unspecified),2,-4,-15,0,6,·,·
Cc1ccc2c(c1)cc1c(=O)n(CC(=O)N3CCCCC3)nc(C)n12,5,·,·,0,·,·,·
CCN(CC)CCOC(=O)c1ccc(Cl)cc1,6,-5,-46,0,-5,·,·
CC(=O)c1ccc(NC(=O)COC(=O)CCN2C(=O)c3cccc([N+](=O)[O-])c3C2=O)cc1,-2,-2,-10,0,-5,·,·
COc1ccc(OCCCC(=O)NNC(=O)CCN2CCN(c3ccccc3)CC2)cc1,-24,7,-8,83*,71*,19%,15%
Cc1cccc(N2CCN(Cc3nc(-c4cccc(Cl)c4)oc3C)CC2)n1,-14,-4,-5,34*,9,-4%,12%
CC1=C(C(=O)Nc2cccnc2)C(c2cccc(F)c2)n2nc(SCc3ccccc3)nc2N1 (stereo unspecified),4,·,·,0,·,·,·
O=C(CNC(=O)c1ccccc1Cl)NC1CCN(Cc2ccccc2)CC1,20,-1,-5,0,-1,·,·
O=C(c1cccs1)N1CCN(Cc2cccnc2)CC1,-6,?,14,60*,59*,-1%,?
COCCCN1C(=O)C(CC(=O)NCC2CCCCC2)CC(C(=O)N(C(C)C)C(C)C)=C1C (stereo unspecified),·,3,-1,·,·,·,·
CCc1ccc2c(c1)c(=O)c(C(=O)c1ccccc1)cn2CC(=O)Nc1ccc(C)c(Cl)c1,-24,·,·,1,·,·,·
O=C(c1cncc(Br)c1)N1CCN(c2ccc(N3CCOCC3)nn2)CC1,-2,-3,-5,0,18,·,·
